In the library only some 21% were active in any assay of this set; here they are far more common.
CHX counter: counter-screen for Shiga toxin inhibitors: cycloheximide protein synthesis inhibition. cell reporter, cycloheximide protein synthesis inhibition counterscreen. max response, %. hit rate 12% among 300,000. AID 2314; in the data active = max response mostly above about 13%, no sharp cut-off; inactive = mostly below about 14%; note: read at 38.3 µM for the half of the compounds with a filed dose; 0% is about no effect
Pf growth 48h: inhibits P. falciparum growth in the first generation, 48 h. P. falciparum luciferase growth in erythrocytes, 48 h. Potency, µM (highest dose often 28.7 µM), inactives show top-dose activity change, negative = inhibition, actives largely listed as inhibitors. hit rate 5.9% among 310,000; note: potency is the fitted concentration of half-maximal effect; % is set by controls: 0 for no effect and ±100 for the full control effect
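Erythrocytes infected with P. falciparum carrying an integrated firefly luciferase reporter (2% hematocrit, 0.1% parasitemia final) were exposed to compounds in RPMI 1640 with 0.5% Albumax at 37 C, 5% CO2. Growth inhibition was scored as reduced luminescence.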
Pf growth 96h: P. falciparum growth inhibition at 96 hour, primary screen for plastid delayed-death inhibitors; P. falciparum luciferase reporter growth, 96 h; Potency, µM (doses to about 28.7 µM), inactives show top-dose activity change, negative = inhibition, usual class: inhibitors; hit rate 6.9% among 320,000; AID 504834; note: potency is the fitted concentration of half-maximal effect; % is set by controls: 0 for no effect and ±100 for the full control effect
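Parasite growth measured via integrated firefly luciferase reporter in P. falciparum. Infected erythrocytes at 2% hematocrit, 0.05% parasitemia final were treated 96 hours at 37 C under 5% CO2, and luminescence was read.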
Giardia FBPA inh: blocks Giardia fructose-bisphosphate aldolase activity; A8B2U2; purified Giardia FBPA; Potency, µM (series often up to 59.6 µM), inactives show top-dose activity, negative = inhibition, hits mostly inhibitors; hit rate 0.71% among 290,000; note: potency is the fitted concentration of half-maximal effect; % is set by controls: 0 for no effect and ±100 for the full control effect; nearly all actives have a fitted effect of over 55% in size
Target sequence (A8B2U2 whole entry, looked up): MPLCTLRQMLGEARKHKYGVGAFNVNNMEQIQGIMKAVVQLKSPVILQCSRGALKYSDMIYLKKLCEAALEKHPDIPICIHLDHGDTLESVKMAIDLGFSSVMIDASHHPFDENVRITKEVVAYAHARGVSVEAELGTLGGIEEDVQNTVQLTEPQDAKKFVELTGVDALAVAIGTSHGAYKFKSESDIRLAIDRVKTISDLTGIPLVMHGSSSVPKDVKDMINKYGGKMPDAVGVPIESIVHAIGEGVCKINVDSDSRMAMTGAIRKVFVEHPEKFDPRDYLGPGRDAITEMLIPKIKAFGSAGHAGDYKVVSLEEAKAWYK
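40 nM FBPA preincubated 10 min at RT with compound (up to 57.5 uM final), then substrate plus GAPDH/TPI/NAD/arsenate coupling and diaphorase/resazurin added. Fluorescence read after 20 min at RT, 525/598 nm.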
NS1 inh: influenza NS1 inhibition. Potency, µM (highest dose often 46.1 µM), for the others: at the highest dose activity, positive = more growth. hit rate 0.4% among 270,000; calls by dose curve; note: potency is the fitted concentration of half-maximal effect; actives are rising curves; nearly all actives have a fitted effect of over 50% in size
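In this qHTS, NS1 from influenza A is expressed in budding yeast, where it slows growth. Cells are switched from glucose to 2% galactose medium (pH 6.0, -URA), treated with compound, and growth recovery is read at OD600.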
Shiga toxin inh: inhibitors of Shiga toxin in Vero cells; Vero cells, Shiga toxin protein synthesis inhibition reporter; inhibition, % at 38.7 µM; hit rate 9.2% among 290,000; in the data active = inhibition mostly above about 28%, no sharp cut-off; inactive = mostly below about 43%; note: 0% is about no effect
The depositor's hits bear a star; u = inconclusive; x = no result shown; [ ] = remark or other dose. Unless noted, calls come from the whole dose curve; as a rule, active = well fitted curve in the direction sought with a large enough effect; inconclusive = small, poorly fitted or top-dose-only effect, or another doubt; inactive = no such curve, though single readings can be large; an effect the other way counts as inactive or inconclusive.

SMILES | CHX counter | Pf growth 48h | Pf growth 96h | Giardia FBPA inh | NS1 inh | Shiga toxin inh
CCOC(=O)C1=C(CNCc2ccc(C)cc2)NC(=O)NC1c1cc(C)ccc1C (stereo not given) | -1.6 | x | 3.29µM* | -2.2% | 14.0% | -8.5
CCOc1ccc(S(=O)(=O)Nc2cccc(-c3ccc(N4CCCCCC4)nn3)c2)cc1 | 24.8* | 29.0% | 11.9% | x | -3.8% | 41.4*
COc1ccccc1C(=O)N/N=C/c1ccc(Cl)s1 | 49.2* | 41.8% | u | -15.9% | -26.4% | 78.1*
O=C1NC(c2ccccc2)Nc2c1sc(=S)n2-c1ccccc1 (stereo not given) | 7.9 | 7.0% | -41.6% | 0.9% | x | -10.2
CCOc1ccccc1C(=O)OCC(=O)Nc1cc(Cl)ccc1Oc1ccccc1 | 4.6 | -17.5% | u | 2.5% | 8.0% | -3.9
NC(=O)C1CCN(C(=O)CC2(CC(=O)O)CCCC2)CC1 | -7.9 | 20.4% | -4.1% | 2.3% | -13.1% | 4.2
COc1ccc(OCc2cc(C(=O)N3CCN(CC4CC4)CC3)no2)c(Cl)c1 | 52.4* | 14.0% | u | 2.0% | -14.8% | 54.9*
C/C(CC(=O)Nc1ccc2ccccc2c1)=N\NC(=O)c1ccc(O)c(O)c1 | 38.4* | 45.1% | 10.3% | u | -9.2% | 85.5*
CS(=O)(=O)c1ccc(-c2csc(-c3cccnc3)n2)cc1 | 39.1* | x | -15.8% | -6.0% | -0.9% | 54.0
COc1ccc(C(=O)Nc2cccnc2Sc2ccc(Cl)cc2)cc1 | 27.2* | u | 8.6% | -3.8% | -3.6% | 46.7*
Cc1ccc(N(C(=O)C2COc3ccccc3O2)C(C(=O)NC2CCCCC2)c2cn(C)nc2C)cc1 (stereo not given) | 1.5 | u | u | 0.6% | 5.7% | 11.6
OC(CCc1ccncc1)COc1ccccc1 (stereo not given) | x | u | 76.9% | x | x | x
O=C(NCc1ccc(F)cc1)c1cc2ccccn2n1 | 24.3* | 19.5% | 3.7µM* | -0.4% | -38.2% | -40.2
CC1CCN(CCCOc2ccc(OCc3ccccc3)cc2)CC1 | 24.2* | 21.8% | u | -10.4% | -11.2% | 81.4*
Cc1ccc(CNC(=O)c2cnc3ccccc3n2)cc1 | 8.9 | 26.1% | 15.9% | 7.0% | -97.3% | 23.6
COc1ccc(NC(=O)C#Cc2ccccc2)cc1OC | 12.5* | u | 7.9% | 2.8% | -47.8% | 38.6
CCOc1ccccc1C(=O)Nc1ccc2c(c1)C(=O)NC2=O | -1.9 | 19.8% | u | -9.0% | 11.7% | x
CCCn1c(=O)n(C)c(=O)c2c(SCC(=O)NCC(c3ccccc3)N(C)C)nc(CC(C)C)nc21 (stereo not given) | -1.1 | u | u | x | -1.7% | -6.5
CCc1cccc(N(C(=O)c2csnn2)C(C(=O)NC(C)(C)C)c2ccccn2)c1 (stereo not given) | 6.3 | 16.7% | 0.0% | 4.3% | -1.9% | -6.3
CN(C)/C=C1/C=C(c2ccccc2)OC1=O | 9.0 | x | 1.3% | -8.5% | -5.1% | -2.8
CN(C)CCNc1ncnc2c1sc1nc(N3CCCC3)c3c(c12)CC(C)(C)OC3 | 0.4 | 0.0% | -17.4% | -11.7% | 1.2% | -9.8
O=C(OCCN1CCOCC1)c1ccc(O)cc1 | -0.8 | 15.4% | 121.2% | -9.2% | 19.6% | x
CC(C)OC(=O)CCC(=O)Nc1nc2ccccc2s1 | 12.7 | x | -16.2% | -2.0% | -16.4% | 30.5
Nc1cc(=O)n(Cc2ccccc2)c(=O)n1-c1ccc(Cl)cc1 | -2.1 | 10.4µM* | u | 1.9% | 5.2% | -7.7
Fc1cccc(/C=N/Nc2nccnc2Cl)c1 | 48.5* | 155.3% | 245.3% | u | -17.1% | 97.9*
SMILES | CHX counter | Pf growth 48h | Pf growth 96h | Giardia FBPA inh | NS1 inh | Shiga toxin inh
O=C1C(C=NC2CC2)=C(O)c2ccccc21 | 37.1* | x | 13.1µM* | -3.9% | -24.2% | 56.6*
Cn1c(/C=C/c2cccc(Br)c2)nc2ccccc2c1=O | 46.5* | u | u | -1.6% | -42.6% | 80.4*
COc1cc2c(cc1NC(=O)COC(=O)C1CC(=O)N(Cc3ccco3)C1)oc1ccccc12 (stereo not given) | 22.6* | 49.3% | 21.5% | 2.8% | -3.8% | 63.1
O=C(Nc1ccc(CN2CCOCC2)cc1)c1ccc(-c2cccc(Cl)c2)o1 | 18.5 | 1.47µM* | u | x | -12.8% | 29.5
COc1ccc(C(=O)NC2CCN(CC(=O)NC3CCCCC3)CC2)cc1 | -2.8 | 21.8% | 5.4% | -2.1% | 7.1% | -7.2
Cc1ccc(/C(N)=N/OC(=O)c2cccc(Cn3cc(C(F)(F)F)ccc3=O)c2)cc1 | 2.6 | u | u | 0.1% | 4.8% | 11.8
O=C(Nc1ccncc1)Nc1cccc(F)c1 | 29.3* | u | 5.2% | 3.9% | -0.9% | 66.6
C=CCNC(=O)c1cc2c(=O)n3ccccc3nc2s1 | 33.7* | 126.4% | 20.7% | -4.3% | -1.3% | 72.3*
C#CCOCCOCCOCCNc1nc(N2CCN(C(=O)CCCCCCCCCCNC(=O)[C@@H](CCC(=O)O)n3cc(CCCCCN)nn3)CC2)nc(N2CCN(C(=O)CCCCCCCCCCNC(=O)[C@H](CO)n3cc(CCCCCN)nn3)CC2)n1 | x | 2.08µM* | 5.86µM* | x | x | x
CCCC(C(=O)Nc1cc(S(=O)(=O)N2CCOCC2)ccc1OC)c1ccccc1 (stereo not given) | 1.0 | u | u | x | 12.8% | 4.1
COc1ccc(C2CC(c3cccs3)=NN2C(=O)CN2CCCCC2)cc1 (stereo not given) | 10.5 | -1.1% | -25.3%[5.75 µM] | 7.7% | x | 26.0*
C/C(CC(=O)NCc1ccco1)=N\NC(=O)COc1ccc(Cl)cc1Cl | -2.5 | 17.9% | 24.9% | 5.9% | -3.4% | -6.9
CCN(CC)C(=O)c1cc(C(C)(C)C)c(O)c(C(C)(C)C)c1 | -3.6 | u | 10.4µM* | -1.3% | -6.6% | -6.6
O=C(N/N=C/c1ccccn1)c1ccc([N+](=O)[O-])cc1Cl | 27.9* | -12.8% | -84.8% | 13.9% | 6.3% | x
COC(=O)N1CCC2(CCCN(Cc3ccccc3)C2)CC1 | x | x | x | 5.0% | x | x
Cc1ccc(N(CC(=O)NCc2ccccc2)C(=O)CCC(=O)Nc2ccccn2)cc1 | -4.2 | -8.7% | 5.4% | 2.7% | -6.4% | -6.8
CCCc1cc(=O)oc2c3c(ccc12)OCN(Cc1ccc(OC)cc1)C3 | -1.9 | x | x | x | x | -3.7
CCC(=O)c1ccc(OCc2ccc(C#N)cc2)cc1 | 28.4* | 116.8% | 331.6% | 4.4% | 1.9% | 77.4
CC(CCn1cccn1)NC(=O)CCc1nnc(C2CCCCC2)o1 (stereo not given) | -2.9 | -10.3% | 14.0% | 0.3% | -1.9% | -13.5
COc1ccc(C(=O)NCC(=O)N/N=C/c2ccc(C)o2)cc1OC | -2.5 | 4.9% | 6.2% | -8.6% | 3.3% | -6.6
O=C(NCc1ccccc1)c1cc2ccc(O)cc2oc1=O | 21.4* | 37.6% | -9.6% | 8.6% | -76.9% | 42.2*
CCCCc1nnc(SCC(=O)NC2CCCCC2)n1C | -1.4 | u | 84.3% | 5.4% | 2.4% | 7.5
Cc1ccccc1OCCCSc1nc2ccccc2[nH]1 | 18.6* | 7.2% | 10.4µM* | -7.8% | -29.3% | 26.5*
Nc1cc(C(F)(F)F)ccc1-n1cccc1 | -2.2 | u | 9.1% | -0.2% | 6.9% | -1.2
CCN(CC)C(=O)c1cc2c(=O)c3cc(Cl)ccc3oc2nc1C | 14.2 | 51.6% | 3.4% | -1.9% | u | 14.0
NC(N)=N/N=C/c1cccc(Cl)c1Cl | 10.4 | 1.65µM* | 2.08µM* | -22.5% | 4.2% | 10.7
Cc1cccc(C(=O)Nc2nsc(N)n2)c1 | x | 3.7% | 42.0% | x | x | x
